ChEMBL document CHEMBL3988442, “University of Dundee, Small-Polar-MMV Screening Library” (2021)
For some of these results: Potency and affinity values are given separately.

Key:
Set-up in all cases: scale not given: direction of the effect not stated beside the values
[1] = target: Protein translocase subunit SecA (Escherichia coli (strain K12)) (UniProt P10408); experiment: Assay to Identify E. coli SecA ATPase Inhibitors; assay type: functional; conditions: 30 µM
[2] = target: T1, Ubiquitin-activating enzyme e1, putative (Leishmania donovani (strain BPK282A1)) (UniProt E9BSI1); experiment: Leishmania donovani Ubiquitin Activating Enzyme (LdE1); assay type: functional; conditions: 30 µM
T1 sequence (whole entry): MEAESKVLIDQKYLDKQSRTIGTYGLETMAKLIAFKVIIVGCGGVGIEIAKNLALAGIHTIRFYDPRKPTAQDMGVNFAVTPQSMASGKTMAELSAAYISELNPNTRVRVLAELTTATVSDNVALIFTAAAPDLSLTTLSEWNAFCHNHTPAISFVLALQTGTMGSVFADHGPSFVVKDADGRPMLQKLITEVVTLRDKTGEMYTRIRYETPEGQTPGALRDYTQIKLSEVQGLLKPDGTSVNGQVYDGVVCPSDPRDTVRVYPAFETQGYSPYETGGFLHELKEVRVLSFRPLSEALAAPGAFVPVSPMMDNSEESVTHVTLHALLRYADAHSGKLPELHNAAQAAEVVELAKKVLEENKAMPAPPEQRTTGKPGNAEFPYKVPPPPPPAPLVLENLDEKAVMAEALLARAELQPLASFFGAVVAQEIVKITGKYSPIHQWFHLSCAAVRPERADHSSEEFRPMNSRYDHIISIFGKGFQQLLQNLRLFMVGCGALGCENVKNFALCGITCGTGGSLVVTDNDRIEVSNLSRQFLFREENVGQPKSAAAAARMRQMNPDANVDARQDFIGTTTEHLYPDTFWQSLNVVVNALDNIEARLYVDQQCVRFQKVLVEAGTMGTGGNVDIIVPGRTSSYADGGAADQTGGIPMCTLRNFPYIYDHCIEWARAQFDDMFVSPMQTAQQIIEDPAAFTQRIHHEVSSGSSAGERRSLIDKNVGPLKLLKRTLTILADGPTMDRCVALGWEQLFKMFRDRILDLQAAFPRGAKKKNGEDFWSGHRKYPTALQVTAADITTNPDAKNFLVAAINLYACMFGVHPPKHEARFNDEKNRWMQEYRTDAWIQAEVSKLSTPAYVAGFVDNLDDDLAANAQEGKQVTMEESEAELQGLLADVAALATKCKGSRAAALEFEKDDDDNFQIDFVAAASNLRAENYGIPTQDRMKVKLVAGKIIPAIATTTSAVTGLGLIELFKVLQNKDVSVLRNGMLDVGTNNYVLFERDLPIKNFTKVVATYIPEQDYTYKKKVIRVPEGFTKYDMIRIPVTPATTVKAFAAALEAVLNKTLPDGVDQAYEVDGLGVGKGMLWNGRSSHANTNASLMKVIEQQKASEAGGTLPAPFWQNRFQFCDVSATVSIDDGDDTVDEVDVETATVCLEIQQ

[3] = target: AMP-activated protein kinase, AMPK (Homo sapiens) (UniProt P54646+O43741+P54619+Q9UGJ0+Q9Y478+Q13131+Q9UGI9); experiment: AMP-dependent Kinase enzyme assay. An in vitro enzyme assay that detects ADP turnover that is directly proportional to AMPK activity. This uses naive AMPK that is activated during the assay with MK-8722; assay type: functional; conditions: 30 µM
[4] = target: Sialic acid-binding Ig-like lectin 9 (Homo sapiens) (UniProt Q9Y336); experiment: Hs-Siglec9 ALPHAscreen SOP 20170721; conditions: 10 µM
Trypanosoma cruzi = experiment: Trypanosoma cruzi phosphomannomutase and mannose-1-phosphate guanylyltransferase assay; assay type: functional; conditions: 10 µM
[5] = target: T2, Arginase-2, mitochondrial (Homo sapiens) (UniProt P78540); experiment: in vitro enzyme assay to detect the production of urea directly proportional to the activity of Arginase II; assay type: functional; conditions: 33.3 µM; also: in the data most compounds retested in dose-response had high values
T2 sequence (whole entry): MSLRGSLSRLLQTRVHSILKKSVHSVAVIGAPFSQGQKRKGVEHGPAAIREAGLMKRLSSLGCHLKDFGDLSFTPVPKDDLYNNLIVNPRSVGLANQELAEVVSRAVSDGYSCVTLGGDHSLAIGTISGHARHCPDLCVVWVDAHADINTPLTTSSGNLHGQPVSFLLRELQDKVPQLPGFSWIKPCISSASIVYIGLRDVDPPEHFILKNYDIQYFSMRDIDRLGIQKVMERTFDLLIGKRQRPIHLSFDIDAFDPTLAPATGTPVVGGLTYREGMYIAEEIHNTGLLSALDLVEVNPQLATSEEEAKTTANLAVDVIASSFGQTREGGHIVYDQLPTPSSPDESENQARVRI

[6] = target: T3, Proteasome subunit beta (Trypanosoma cruzi) (UniProt O96673); experiment: Trypanosoma cruzi proteasome chymotrypsin-like activity (TcProtChymo) assay.; also: in the data most compounds retested in dose-response had high values; assay type: functional; conditions: 9.37 µM
T3 sequence (whole entry): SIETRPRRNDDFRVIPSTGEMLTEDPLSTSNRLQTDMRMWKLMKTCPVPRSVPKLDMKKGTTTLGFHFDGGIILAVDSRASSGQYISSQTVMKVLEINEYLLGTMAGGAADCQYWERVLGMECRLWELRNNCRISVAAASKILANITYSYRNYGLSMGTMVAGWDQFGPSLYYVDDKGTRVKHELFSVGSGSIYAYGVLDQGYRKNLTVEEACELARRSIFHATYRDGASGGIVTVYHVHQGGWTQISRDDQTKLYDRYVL

Homo sapiens = organism: Homo sapiens; experiment: To identify inhibition of the IFN signalling (Jak-Stat) pathway via expression of an eGFP reporter gene under the control of an IFN-stimulated response element (ISRE) containing MxA promoter.; assay type: functional; conditions: 30 µM
[7] = target: T4, Tyrosyl-tRNA synthetase, putative (Trypanosoma cruzi (strain CL Brener)) (UniProt Q4DSP6); experiment: Trypanosoma cruzi tyrosyl tRNA synthetase (TcYRS) _High Tyrosine SOP; assay type: functional; conditions: 30 µM; also: in the data most compounds retested in dose-response had high values
T4 sequence (whole entry): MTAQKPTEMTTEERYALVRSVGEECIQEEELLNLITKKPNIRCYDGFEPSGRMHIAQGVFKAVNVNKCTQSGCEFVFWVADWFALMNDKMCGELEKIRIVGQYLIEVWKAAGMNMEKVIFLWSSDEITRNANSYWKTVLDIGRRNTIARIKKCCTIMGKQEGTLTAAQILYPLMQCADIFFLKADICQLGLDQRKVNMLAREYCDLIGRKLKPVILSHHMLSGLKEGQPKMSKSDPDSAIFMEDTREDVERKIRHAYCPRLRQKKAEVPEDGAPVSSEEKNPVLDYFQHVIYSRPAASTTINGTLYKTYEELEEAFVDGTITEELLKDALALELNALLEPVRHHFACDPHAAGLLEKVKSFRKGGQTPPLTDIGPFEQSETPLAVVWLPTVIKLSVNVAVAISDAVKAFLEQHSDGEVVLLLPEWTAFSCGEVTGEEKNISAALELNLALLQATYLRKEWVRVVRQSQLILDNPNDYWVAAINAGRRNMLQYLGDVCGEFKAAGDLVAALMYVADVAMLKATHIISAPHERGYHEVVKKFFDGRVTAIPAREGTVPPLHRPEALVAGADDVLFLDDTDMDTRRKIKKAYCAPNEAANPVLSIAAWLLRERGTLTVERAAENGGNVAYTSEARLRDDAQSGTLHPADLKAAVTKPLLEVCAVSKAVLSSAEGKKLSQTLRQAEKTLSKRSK

[8] = target: T4, Tyrosyl-tRNA synthetase, putative (Trypanosoma cruzi (strain CL Brener)); experiment: Trypanosoma cruzi tyrosyl tRNA synthetase (TcYRS) SOP; assay type: functional; conditions: 30 µM
[9] = target: Chromo domain-containing protein 1 (Saccharomyces cerevisiae (strain ATCC 204508 / S288c) (Baker's yeast)) (UniProt P32657); experiment: ScCHD-1 Enzyme Inhibition Assay; assay type: functional; conditions: 30 µM; also: in the data most compounds retested in dose-response had high values
Chain of Chromo domain-containing protein 1 (Saccharomyces cerevisiae (strain ATCC 204508 / S288c) (Baker's yeast)) (P32657 whole entry, the tested form may be a part): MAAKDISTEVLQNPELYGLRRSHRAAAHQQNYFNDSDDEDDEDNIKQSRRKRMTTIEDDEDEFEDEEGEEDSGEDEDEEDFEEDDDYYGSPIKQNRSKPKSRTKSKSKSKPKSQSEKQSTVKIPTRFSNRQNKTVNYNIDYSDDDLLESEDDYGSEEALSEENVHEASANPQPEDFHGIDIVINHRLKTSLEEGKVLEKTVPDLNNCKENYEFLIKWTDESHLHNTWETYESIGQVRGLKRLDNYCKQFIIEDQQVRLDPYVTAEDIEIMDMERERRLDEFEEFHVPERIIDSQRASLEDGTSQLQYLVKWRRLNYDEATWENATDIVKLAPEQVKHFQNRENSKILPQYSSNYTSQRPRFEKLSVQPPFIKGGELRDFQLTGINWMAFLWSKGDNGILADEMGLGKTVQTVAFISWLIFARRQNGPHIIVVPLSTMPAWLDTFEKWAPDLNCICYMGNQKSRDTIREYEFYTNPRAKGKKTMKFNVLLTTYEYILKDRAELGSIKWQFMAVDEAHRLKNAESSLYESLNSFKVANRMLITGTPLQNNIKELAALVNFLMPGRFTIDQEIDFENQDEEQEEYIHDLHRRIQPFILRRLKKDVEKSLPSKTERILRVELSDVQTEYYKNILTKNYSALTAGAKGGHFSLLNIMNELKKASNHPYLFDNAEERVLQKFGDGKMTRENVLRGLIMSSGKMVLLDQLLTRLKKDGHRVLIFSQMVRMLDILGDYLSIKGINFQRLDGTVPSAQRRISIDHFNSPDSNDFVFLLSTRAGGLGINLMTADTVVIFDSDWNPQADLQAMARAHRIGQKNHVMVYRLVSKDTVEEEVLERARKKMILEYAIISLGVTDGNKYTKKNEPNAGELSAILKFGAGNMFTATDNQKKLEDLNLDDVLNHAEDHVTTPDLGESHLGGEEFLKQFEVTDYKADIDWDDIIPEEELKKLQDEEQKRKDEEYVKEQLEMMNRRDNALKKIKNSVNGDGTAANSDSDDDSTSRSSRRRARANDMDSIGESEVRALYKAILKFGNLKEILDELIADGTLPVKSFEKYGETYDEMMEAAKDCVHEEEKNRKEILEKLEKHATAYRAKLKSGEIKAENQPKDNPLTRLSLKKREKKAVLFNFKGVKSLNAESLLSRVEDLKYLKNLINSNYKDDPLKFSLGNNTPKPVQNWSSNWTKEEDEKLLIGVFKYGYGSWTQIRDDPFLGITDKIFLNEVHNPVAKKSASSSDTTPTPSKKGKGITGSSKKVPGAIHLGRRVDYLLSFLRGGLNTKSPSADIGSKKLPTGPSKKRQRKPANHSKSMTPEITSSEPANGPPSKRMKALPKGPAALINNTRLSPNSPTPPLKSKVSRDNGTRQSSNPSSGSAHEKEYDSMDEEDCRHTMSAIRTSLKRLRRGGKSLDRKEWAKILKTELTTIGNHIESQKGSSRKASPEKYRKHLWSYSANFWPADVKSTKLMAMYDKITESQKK

Chain of Protein translocase subunit SecA (Escherichia coli (strain K12)) (P10408 whole entry): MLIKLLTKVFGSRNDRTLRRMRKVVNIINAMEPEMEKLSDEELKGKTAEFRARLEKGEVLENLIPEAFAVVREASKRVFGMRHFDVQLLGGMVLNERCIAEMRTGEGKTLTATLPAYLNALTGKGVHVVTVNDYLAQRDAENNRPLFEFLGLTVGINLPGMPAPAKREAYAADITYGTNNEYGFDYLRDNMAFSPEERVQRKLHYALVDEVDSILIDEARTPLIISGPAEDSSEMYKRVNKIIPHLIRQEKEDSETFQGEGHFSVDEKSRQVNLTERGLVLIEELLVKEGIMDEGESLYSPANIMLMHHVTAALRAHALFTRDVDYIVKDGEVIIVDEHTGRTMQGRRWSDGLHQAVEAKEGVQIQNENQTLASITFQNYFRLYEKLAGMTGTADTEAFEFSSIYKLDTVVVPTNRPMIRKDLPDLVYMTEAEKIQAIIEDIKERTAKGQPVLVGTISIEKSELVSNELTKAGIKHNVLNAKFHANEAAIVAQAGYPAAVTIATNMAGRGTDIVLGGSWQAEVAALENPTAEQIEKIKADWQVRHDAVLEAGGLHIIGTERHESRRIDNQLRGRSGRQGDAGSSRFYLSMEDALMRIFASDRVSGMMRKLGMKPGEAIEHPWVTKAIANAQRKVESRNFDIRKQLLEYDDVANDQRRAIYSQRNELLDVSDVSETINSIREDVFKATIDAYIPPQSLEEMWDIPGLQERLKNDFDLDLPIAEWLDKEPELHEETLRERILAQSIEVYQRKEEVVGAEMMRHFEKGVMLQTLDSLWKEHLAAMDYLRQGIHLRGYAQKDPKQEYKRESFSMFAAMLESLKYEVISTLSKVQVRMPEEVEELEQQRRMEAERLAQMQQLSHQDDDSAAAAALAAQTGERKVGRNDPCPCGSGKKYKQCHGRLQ
Chain of Sialic acid-binding Ig-like lectin 9 (Homo sapiens) (Q9Y336 whole entry): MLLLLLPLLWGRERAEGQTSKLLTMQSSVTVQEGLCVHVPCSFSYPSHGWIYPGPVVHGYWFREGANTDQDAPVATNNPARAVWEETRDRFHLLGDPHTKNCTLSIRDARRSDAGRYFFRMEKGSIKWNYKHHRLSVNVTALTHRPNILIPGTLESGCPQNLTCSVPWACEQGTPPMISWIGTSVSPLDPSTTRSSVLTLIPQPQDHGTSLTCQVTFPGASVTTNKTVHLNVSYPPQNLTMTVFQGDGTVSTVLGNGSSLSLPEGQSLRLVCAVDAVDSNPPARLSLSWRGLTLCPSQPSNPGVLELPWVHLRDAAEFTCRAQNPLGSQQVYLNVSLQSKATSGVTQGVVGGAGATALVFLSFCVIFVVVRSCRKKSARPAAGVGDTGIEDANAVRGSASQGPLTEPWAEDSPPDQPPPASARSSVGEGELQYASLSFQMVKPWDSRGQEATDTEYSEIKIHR

| SMILES | Percent Effect [1] | Percent Effect [2] | Percent Effect [3] | Percent Effect [4] | Percent Effect (Trypanosoma cruzi) | Percent Effect [5] | Percent Effect [6] | Percent Effect (Homo sapiens) | Percent Effect [7] | Percent Effect [8] | Percent Effect [9] |
| --- | --- | --- | --- | --- | --- | --- | --- | --- | --- | --- | --- |
| c1ccc(Cn2cc(CNCC3CCCN3c3cccnn3)cn2)cc1 (stereo not given) | -3.01% | 7.89% | -1.98% | -4.74% | 1.96% | -7.55% | 15.5% | 1.15% | 15.3% | 28.4% | -4.79% |
| COc1cccn(CC(=O)N(C)Cc2ccoc2)c1=O | -7% | -5.48% | -5.18% | 30.6% | 1.59% | 0.399% | 2.48% | -11% | 2.08% | 3.7% | 1.52% |
| Cc1ccc(C)c(NC(=O)N(C)Cc2cnn(C)c2)c1 | -3.08% | 21.6% | -1.59% | -5.73% | -5.94% | -0.401% | 11.3% | 20.3% | 7.39% | 16.1% | -4.13% |
| COc1cccc(COCC(=O)N2CCCC(N3CCCC3)CC2)c1 (stereo not given) | -1.29% | -10.5% | 4.62% | -2.23% | 2.26% | 0% | 6.52% | -5.01% | 14.2% | 7.32% | -0.94% |
| O=C(CN1CCC(c2cccc(F)c2)C1)NCc1ccco1 (stereo not given) | -1.81% | 21.1% | 4.1% | -1.87% | 6.01% | -1.53% | 14.4% | 27.6% | 7.35% | 24.4% | -8.76% |
| Cc1cccc(CN2CCC3(CCCN(C(=O)c4ccsc4)C3)C2=O)n1 (stereo not given) | -2.33% | 0% | 10.5% | -2.49% | 0.0986% | -0.645% | 3.48% | -3.21% | 3.17% | 3.85% | 87.7% |
| CC(=O)c1c(F)cccc1N1CCC(CS(N)(=O)=O)CC1 | -2% | -2.74% | 4.36% | -0.254% | 0.595% | -2% | 10.4% | 3.02% | 4.17% | 3.7% | -2.94% |
| CSc1ncccc1C(=O)N1CCC(c2nc3c(C)cccc3[nH]2)CC1 | -5.33% | 20.8% | 6.84% | 10.4% | 3.83% | -5.52% | 16.1% | 3.12% | 7.53% | 13.6% | -10.4% |
| CC(NC(=O)NCc1cc[nH]n1)c1ccc2c(c1)CCC(=O)N2 (stereo not given) | -3.48% | 13% | -2.39% | 10.7% | 5.43% | 0.712% | 4.9% | 4.17% | 4.85% | 21.9% | -9.64% |
| COc1cc(N2C[C@@H]3COC[C@]3(COCc3cccc(C)n3)C2)ncn1 | -0.6% | 2.7% | 3.71% | 5.38% | 4.79% | 0.955% | 17.7% | 27.6% | 1.08% | 2.56% | 2.03% |
| O=C(NCc1cnc2n1CCN(c1ncc(F)cn1)CC2)C1CCC1 | -3.67% | 0% | 0.174% | 23.6% | 2.83% | 1.24% | -0.772% | -4.55% | 4.3% | 3.7% | 0.0919% |
| O=C1CC(c2cccs2)c2cnn(C3CCCC3)c2N1 (stereo not given) | -5.95% | -5.33% | 6.01% | -6.09% | -6.13% | -4.69% | 6.97% | 10.9% | -2.73% | -6.17% | 1.62% |
| Cc1ccc(N2CC3(CCN(C(=O)c4ccoc4)C3)C2)nn1 | -2.51% | 15.6% | 2.65% | 11.4% | 3.64% | -143% | 9.48% | 0.925% | 5.38% | 13.6% | -5.33% |
| CCOCC(O)CN1CCN(C(=O)c2ccc(OC)cc2F)CC1 (stereo not given) | -4.94% | 18.2% | -0.292% | 4.59% | 1.87% | 2.85% | 0.676% | 13.6% | 7.77% | 14.6% | -9.36% |
| Cc1cnn(C2CN(CC(O)c3ccc(F)cc3)C2)c1 (stereo not given) | 1.74% | -2.67% | -7.34% | 3.97% | 2.82% | 8.33% | 3.31% | 17.9% | 6.01% | 13.6% | 105% |
| NC(=O)C1(Cc2ccccc2-c2ccccc2)CCCN(CC2CC2)C1 (stereo not given) | -0.127% | 0% | 8.02% | 1.63% | 3.15% | 0.233% | 5.2% | -4.55% | 2.13% | 3.85% | -2.97% |
| Cc1cc(C)n(CCC(=O)N2CCC(c3nc(C(C)C)no3)CC2)n1 | -2.78% | 20.8% | 4.41% | 11.6% | 5.8% | -40% | 16.5% | -3.55% | 6.45% | 18.5% | -7.45% |
| O=C(NCc1ccccn1)Nc1cc(C(F)(F)F)c[nH]c1=O | -6.27% | 5.41% | -7.01% | 23.6% | 4.74% | 4.25% | 4.67% | 2.58% | 3.96% | 18.3% | -8.44% |
| O=C(c1ccc(Cl)c(Cl)c1)N1CCCC(n2cncn2)C1 (stereo not given) | -0.919% | 2.7% | -3.55% | 0.213% | -2.14% | 6.47% | -7% | 6.82% | 3.96% | 3.66% | 7.67% |
| Cc1nc(CN2CCC3(CCN(c4ncc(F)cn4)C3)C2=O)cs1 (stereo not given) | 1.42% | 15.6% | 4.16% | -14.7% | -3.25% | 9.68% | 21.4% | 6.2% | 6.35% | 11.5% | -9.48% |
